Bioassay records deposited in PubChem BioAssay by NMMLSC.
Rows were chosen to be rich in hits. Some 1.2% of all compounds tested hit in one or more screens of this group.
RGS8-Gao: regulators of human RGS8-Galphao interaction; P09471; multiplexed bead flow cytometry, RGS8-Galphao binding; actives lie on both sides; response (percent of control binding), % at 10 µM; 0.34% of 220,000 active; AID 1423; in the data active = response below about 60% or above about 140%; inactive = in between;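 note: Galphao activated as the GDP aluminium fluoride complex binding bead-coupled RGS8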
Target sequence (P09471 whole entry, looked up): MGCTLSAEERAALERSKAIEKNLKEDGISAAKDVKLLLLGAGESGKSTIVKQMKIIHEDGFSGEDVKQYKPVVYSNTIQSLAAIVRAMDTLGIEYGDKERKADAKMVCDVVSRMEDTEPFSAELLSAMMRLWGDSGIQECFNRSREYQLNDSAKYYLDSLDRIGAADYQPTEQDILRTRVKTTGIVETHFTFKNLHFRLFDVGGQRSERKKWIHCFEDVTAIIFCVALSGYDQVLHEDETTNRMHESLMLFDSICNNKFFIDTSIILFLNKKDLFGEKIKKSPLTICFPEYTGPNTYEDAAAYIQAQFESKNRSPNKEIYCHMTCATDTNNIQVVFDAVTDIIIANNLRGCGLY
GSH bead fluor: GSH bead compound fluorescence profile; fluorescence (KMESF) at 10 µM; 0.25% of 190,000 active; GSH beads flow cytometry, compound fluorescence 488/530 nm; stronger effect = higher value; in the data active = fluorescence above about 89;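 note: glutathione beads carrying GST-tagged Bcl family fusion proteins plus one bare bead set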
RGS16-Gao: modulates binding between human RGS16 and Galphao; O15492+P09471; bead-based flow cytometry RGS16-Galphao binding, fluorescence; actives lie on both sides; binding response (% of control), % at 10 µM; 0.38% of 220,000 active; call rule not given here;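 note: Galphao activated by GDP with aluminum fluoride before binding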
Target sequence (O15492 whole entry, looked up): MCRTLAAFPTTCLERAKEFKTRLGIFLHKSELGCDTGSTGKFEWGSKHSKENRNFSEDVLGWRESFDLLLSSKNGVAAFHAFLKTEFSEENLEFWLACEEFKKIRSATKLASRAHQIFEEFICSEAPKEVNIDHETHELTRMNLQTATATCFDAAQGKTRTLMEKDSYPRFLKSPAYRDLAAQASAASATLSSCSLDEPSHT
Target sequence (P09471 whole entry, looked up): as the sequence (P09471 whole entry, looked up) above
RGS4-Gao reg: human RGS4-Galphao interaction regulation; 0.33% of 220,000 active; Multiplexed bead flow cytometry, RGS4-Galphao binding; actives lie on both sides; binding response (% of control), % at 10 µM; AID 1415; in the data active = binding response below about 49% or above about 150%; inactive = in between;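 note: fluorescent Galphao activated with aluminum fluoride binding bead-coupled RGS4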
Avidin bead fluor: avidin bead compound fluorescence profile; Avidin beads, compound fluorescence 488/530 nm, flow cytometry; stronger effect = higher value; fluorescence (KMESF) at 10 µM; 0.38% of 220,000 active; in the data active = fluorescence above about 47
RGS7-Gao: human RGS7-Galphao interaction regulation. AID 1439. Multiplexed bead flow cytometry, RGS7-Galphao binding; actives lie on both sides. 0.35% of 220,000 active. binding response (% of control), % at 10 µM; in the data active = binding response below about 49% or above about 150%; inconclusive = no clear call, values can overlap the other calls; inactive = in between;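 note: fluorescent Galphao held in activated GDP-AlF4 state binding bead-coupled RGS7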
Numbers stand for hits; [ ] = another dose, or the depositor's remark.

`COc1ccc(-c2nnn(Cc3nn[nH]n3)n2)cc1OC` gave RGS8-Gao inactive, GSH bead fluor 280, RGS16-Gao inactive, RGS4-Gao reg inactive, Avidin bead fluor inactive and RGS7-Gao inactive.
`O=C(O)CC1(CC(=O)Nc2ccc(Cl)cc2C(=O)c2ccccc2)CCCC1` gave RGS8-Gao inactive, RGS16-Gao inactive, RGS4-Gao reg inactive, Avidin bead fluor inactive and RGS7-Gao inconclusive.
`COc1ccc(C2NC(=O)C(C)S2)cc1` (stereo not given) gave RGS8-Gao inactive, GSH bead fluor inactive, RGS16-Gao inactive, RGS4-Gao reg inactive, Avidin bead fluor 51 and RGS7-Gao inactive.
`CC(C)(C)c1ccc(C(=O)CC(=O)c2cc(Cl)ccc2O)cc1` gave RGS8-Gao inactive, GSH bead fluor 245, RGS16-Gao inactive, RGS4-Gao reg inactive, Avidin bead fluor inactive and RGS7-Gao inactive.
`O=C(O)c1cc(NCc2ccc3c(c2)OCO3)ccc1N1CCOCC1` gave RGS8-Gao inactive, GSH bead fluor inactive, RGS16-Gao inactive, RGS4-Gao reg inactive, Avidin bead fluor inactive and RGS7-Gao inactive.
For COc1ccc2[nH]c(=O)c(CN(Cc3nnnn3Cc3ccc(F)cc3)CC3CCCO3)cc2c1 (stereo not given) the results were RGS8-Gao inactive, GSH bead fluor inactive, RGS16-Gao inactive, RGS4-Gao reg inactive, Avidin bead fluor 105 and RGS7-Gao inactive.
Screening CCOC(=O)c1ccc2nc(C)c(CCC(C)=O)c(Cl)c2c1 returned RGS8-Gao 11.3, GSH bead fluor inactive, RGS16-Gao 8.4, RGS4-Gao reg 19.2, Avidin bead fluor inactive and RGS7-Gao 18.7.
For COc1ccc(OC)c(-c2c3cc(O)c(=O)cc-3oc3cc(O)c(O)cc23)c1 the results were RGS8-Gao 35.7, GSH bead fluor 274, RGS16-Gao 17.0, RGS4-Gao reg 38.7, Avidin bead fluor inactive and RGS7-Gao 4.7.
For CCOC(=O)c1sc(NC(=S)NC(=O)c2ccccc2Cl)c(C(=O)OCC)c1C the results were RGS8-Gao inactive, GSH bead fluor inactive, RGS16-Gao inactive, RGS4-Gao reg inactive, Avidin bead fluor inactive and RGS7-Gao inactive.
For Nc1cc(=O)[nH]c(SCc2ccc(Cl)cc2)n1 the results were RGS8-Gao inactive, GSH bead fluor inactive, RGS16-Gao inactive, RGS4-Gao reg inactive, Avidin bead fluor 50 and RGS7-Gao inactive.
For COc1ccc(OC)c(C(=O)CSc2nc3ccccc3n2CC(=O)NC(C)(C)C)c1 the results were RGS8-Gao inactive, GSH bead fluor 270, RGS16-Gao inactive, RGS4-Gao reg inactive, Avidin bead fluor inactive and RGS7-Gao inactive.
For CCSc1nc(=S)cc(C)[nH]1 the results were RGS8-Gao inactive, RGS16-Gao inactive, RGS4-Gao reg inactive, Avidin bead fluor inactive and RGS7-Gao inconclusive.
For O=S1(=O)N=C(N=Nc2c(O)[nH]c3ccccc23)c2ccccc21 the results were RGS8-Gao 17, GSH bead fluor inactive, RGS16-Gao 4.8, RGS4-Gao reg 12, Avidin bead fluor inactive and RGS7-Gao 12.
For CC1(C)Oc2ccc3ccc(=O)oc3c2-c2cnoc21 the results were RGS8-Gao inactive, GSH bead fluor inactive, RGS16-Gao inactive, RGS4-Gao reg inactive, Avidin bead fluor 56 and RGS7-Gao inactive.
`CCCN(C(=O)Cc1nc(N)n[nH]1)C1(C(=O)Nc2c(C)cccc2C)CCCCC1` gave RGS8-Gao inactive, GSH bead fluor inactive, RGS16-Gao inactive, RGS4-Gao reg inactive, Avidin bead fluor inactive and RGS7-Gao inactive.
Screening CCc1c(C)sc(NC(=O)C2CCCO2)c1C#N (stereo not given) returned RGS8-Gao inactive, GSH bead fluor 139, RGS16-Gao inactive, RGS4-Gao reg inactive, Avidin bead fluor inactive and RGS7-Gao inactive.
`COc1cc(C(=O)N2CCN(C(=O)CC(C)C)CC2)cc(OC)c1OC` gave RGS8-Gao inactive, GSH bead fluor inactive, RGS16-Gao inactive, RGS4-Gao reg inactive, Avidin bead fluor 120 and RGS7-Gao inactive.
For CCOC(=O)c1c(-c2cccc([N+](=O)[O-])c2)csc1NC(=O)C1CCCCC1 the results were RGS8-Gao inactive, GSH bead fluor 166, RGS16-Gao inactive, RGS4-Gao reg inactive, Avidin bead fluor inactive and RGS7-Gao inactive.
CC1C(=O)CCC1(C(=O)O)c1ccccc1 (stereo not given) was read as RGS8-Gao inactive, GSH bead fluor inactive, RGS16-Gao inactive, RGS4-Gao reg inactive, Avidin bead fluor 49 and RGS7-Gao inactive.
Screening c1ccc(Oc2nc(-c3ccccn3)nc3ccccc23)cc1 returned RGS8-Gao inactive, RGS16-Gao inactive, RGS4-Gao reg inactive, Avidin bead fluor inactive and RGS7-Gao inconclusive.
COc1ccc(C(CNC(=O)Cn2[nH]c(=O)c3ccccc3c2=O)N2CCCC2)cc1 (stereo not given) was read as RGS8-Gao inactive, GSH bead fluor inactive, RGS16-Gao inactive, RGS4-Gao reg inactive, Avidin bead fluor inactive and RGS7-Gao inactive.
Screening Cc1ccccc1OCCn1cc(/C(N)=N/O)c2ccccc21 returned RGS8-Gao inactive, GSH bead fluor inactive, RGS16-Gao inactive, RGS4-Gao reg inactive, Avidin bead fluor inactive and RGS7-Gao inactive.
For C=CCn1c(SCC(=O)NC(=O)NCc2ccco2)nc2sc(CC)cc2c1=O the results were RGS8-Gao inactive, GSH bead fluor 267, RGS16-Gao inactive, RGS4-Gao reg inactive, Avidin bead fluor inactive and RGS7-Gao inactive.
Screening Cc1cc(NC(=O)CSc2nc(-c3ccc(F)cc3)cs2)no1 returned RGS8-Gao inactive, GSH bead fluor inactive, RGS16-Gao inactive, RGS4-Gao reg inactive, Avidin bead fluor inactive and RGS7-Gao inactive.
`Cn1c(=O)oc2cc(S(=O)(=O)N3CCC(C(=O)NCC4COc5ccccc5O4)CC3)ccc21` (stereo not given) gave RGS8-Gao inactive, GSH bead fluor inactive, RGS16-Gao inactive, RGS4-Gao reg inactive, Avidin bead fluor inactive and RGS7-Gao inactive.
Screening CC(C(=O)Nc1ccc([N+](=O)[O-])cc1)N1CCN(C/C=C/c2ccccc2)CC1 (stereo not given) returned RGS8-Gao inactive, GSH bead fluor inactive, RGS16-Gao inactive, RGS4-Gao reg inactive, Avidin bead fluor inactive and RGS7-Gao inactive.
For COc1ccccc1N1CCN(C(=O)CSc2nc(C)c(Cc3ccccc3)c(=O)[nH]2)CC1 the results were RGS8-Gao inactive, GSH bead fluor inactive, RGS16-Gao inactive, RGS4-Gao reg inactive, Avidin bead fluor 78 and RGS7-Gao inactive.
`O=C(COc1ccccc1[N+](=O)[O-])Nc1ccc(Br)cc1` gave RGS8-Gao inactive, RGS16-Gao inactive, RGS4-Gao reg inactive, Avidin bead fluor inactive and RGS7-Gao inconclusive.
CCC(C)NS(=O)(=O)c1ccc(OCC(=O)NCc2cccnc2)cc1 (stereo not given) was read as RGS8-Gao inactive, GSH bead fluor 257, RGS16-Gao inactive, RGS4-Gao reg inactive, Avidin bead fluor inactive and RGS7-Gao inactive.
Screening CCOC(=O)c1nn(-c2ccccc2)c(=O)cc1SC(C)CC (stereo not given) returned RGS8-Gao inactive, GSH bead fluor inactive, RGS16-Gao inactive, RGS4-Gao reg inactive, Avidin bead fluor 100 and RGS7-Gao inactive.
